Most compounds without a hit are left out; they make up all but 19% or so of the library.
TDP1 cell noCPT – qHTS for Inhibitors of human tyrosyl-DNA phosphodiesterase 1 (TDP1): qHTS in cells in absence of CPT; DT40 Tdp1-/- hTDP1 cells, no CPT, ATP luminescence, 48 h; Potency, µM (titrated, usually from 46.2 µM), most hits filed as inhibitors; actives 15% (n = 420,000); AID 686978, 2013; note: nearly all actives have a fitted effect of over 55% in size
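Camptothecin absent (DMSO only). Human TDP1-complemented DT40 knockout cells, 400 cells/well, 37 °C for minimum 48 hr; ATP measured via CellTiter-Glo, 30 min dark incubation, luminescence.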
HT1080NT lethal – kills 2HG-producing HT-1080-NT fibrosarcoma cells; HT-1080-NT fibrosarcoma viability, CellTiter-Glo ATP luminescence, 48 h; Potency, µM (top dose mostly 46.1 µM), most hits filed as cytotoxic; actives 1.6% (n = 360,000); AID 686970;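 note: NT is the 2HG producing partner of a matched IDH1 knockdown line; nearly all actives have a fitted effect of over 55% in size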
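Read-out is CellTiter-Glo luminescence after 10 minutes at room temperature, following 48 hours' compound treatment of HT-1080-NT cells (750 cells/well, RPMI, 5% FBS, 37 degrees C).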
HT1080 IDH1KD tx – HT-1080 IDH1 knockdown cell toxicity (counter line). HT-1080 IDH1 knockdown viability, ATP luminescence, 48 h. Potency, µM (titrated, usually from 46.1 µM), actives largely listed as cytotoxic. actives 2% (n = 360,000)
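% activity derives from luminescence (CellTiter-Glo), normalised to DMSO and no-cell wells. HT-1080-IDH1KD cells, 750/well, had 48 h compound exposure at 37 °C.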
uPA surface inh – cell surface uPA generation inhibition; AID 540303; cell surface uPA generation assay, qHTS; Potency, µM (top dose mostly 38.3 µM), usual class: inhibitors; actives 0.31% (n = 330,000); active = well fitted inhibition curve with a large enough effect; inconclusive = small, poorly fitted or top-dose-only effect; inactive = no such curve, though single readings can be large or run the other way; tested in mouse RAW 264.7 cells; note: nearly all actives have a fitted effect of over 55% in size
TDP1 cell CPT – growth inhibition of DT40 Tdp1-/-;hTDP1 cells with camptothecin (screen for TDP1 inhibitors); Potency, µM (highest dose often 46.2 µM), hits mostly inhibitors; chicken DT40 Tdp1-/-;hTDP1 cells + 20 nM CPT, ATP luminescence, 48 h; actives 12% (n = 420,000); note: nearly all actives have a fitted effect of over 55% in size
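Cell growth measured by CellTiter-Glo luminescence after a minimum 48 h, 37 C compound exposure with 20 nM CPT in Tdp1-knockout DT40 cells stably expressing hTDP1, seeded 400/well; qHTS titration format.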
IL1B secr inh – blocks inflammasome-driven IL-1 beta release | THP-1 LPS/ATP IL-1B secretion, AlphaLISA, 16 h; stronger effect = lower value | activity change, % at 57.5 µM | actives 4.7% (n = 360,000) | AID 743279; in the data active = activity change below about -50%; inconclusive = mostly about -30% to -49%
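THP-1 cells pretreated 1 hr with compounds (up to 57.5 uM final), then stimulated with LPS (250 ng/mL final) plus ATP (1.25 mM final); secreted IL-1B measured by AlphaLISA after 16 hr, decreased signal indicating inhibition.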
Hits are given with their value; 0 = inactive; ? = inconclusive; - = no result shown; [ ] = dose if it differs, or a comment. Unless noted, calls come from the whole dose curve; as a rule, active = well fitted curve in the direction sought with a large enough effect; inconclusive = small, poorly fitted or top-dose-only effect, or another doubt; inactive = no such curve, though single readings can be large; an effect the other way counts as inactive or inconclusive.

SMILES | TDP1 cell noCPT | HT1080NT lethal | HT1080 IDH1KD tx | uPA surface inh | TDP1 cell CPT | IL1B secr inh
CCNc1nc(NC(C)C)nc(N(C#N)CCOc2ccccc2)n1 | 23.1µM | 0 | 0 | 0 | 23.1µM | 0
CC(=O)N1CCC[C@@]2(CCN(C(c3ccccc3)c3ccccc3)C2)C1 | 0 | - | - | - | 0 | -
O=S(=O)(/N=C(/Nc1ccccc1)c1ccccc1O)c1ccccc1 | 0 | 0 | 0 | 0 | 0 | 0
COc1ccc2nc3cccc(OC)c3nc2c1 | ? | 0 | 0 | 0 | ? | 0
CC(C)c1ccc(CNc2nc(NCC3CC3)nc3ccsc23)cc1 | 10µM | 23µM | 18µM | - | 9.2µM | 0
Cc1ccc(C)c(Cn2c3ccccc3c3cnn(CC(=O)NCc4ccccc4)c(=O)c32)c1 | 20.6µM | - | - | - | 23.1µM | -
CN(CC(=O)Nc1ccc(F)cc1)C(=O)CN1C(=O)NC(CCc2ccccc2)C1=O (stereo not drawn) | 26µM | 0 | 0 | - | 12µM | 0
CCOc1ccc(S(=O)(=O)N(CC(=O)NCC2CCCO2)c2ccc(F)cc2)cc1 (stereo not drawn) | ? | 0 | 0 | 0 | 0 | 0
Cc1nc2c(N)nn(C)c2nc1C | 0 | 0 | 0 | - | 0 | 0
COc1ccc(CNc2ncnc3sccc23)cc1OC | 7.3µM | ? | 0 | 0 | 8.2µM | 0
O=C(NC1CC2CCCC(C1)N2C(=O)Nc1ccc(Cl)c(C(F)(F)F)c1)C1CC1 (stereo not drawn) | 16.4µM | 0 | 0 | 0 | ? | 0
COc1ccc(/C=N/Nc2cc(C)nc(-n3nc(C)cc3C)n2)c(OC)c1 | 1.64µM | ? | 9.2µM | 0 | 1.46µM | -103.5
O=C1NC[C@@H](CCCCN2C[C@H](Cc3ccc(O)cc3)N(CCc3ccc(O)cc3)C(=O)C2=O)N(CCc2ccc(O)cc2)C1=O | 0 | 0 | 0 | - | 0 | 0
CCOc1ccc2c(c1)c(=O)c(S(=O)(=O)c1ccc(CC)cc1)cn2C | 0 | 0 | 0 | 0 | 0 | 0
COc1ccc2nc3ccccc3nc2c1N | 8.2µM | 0 | ? | 0 | ? | -62.9
COc1ccc(C(C(=O)NC(C)(C)C)n2c(=O)c(-c3ccccc3)nc3ccccc32)cc1 (stereo not drawn) | ? | 0 | 0 | - | ? | 0
Cc1ccc(N2C(N)=C(C#N)C(c3cc(CN4CCOCC4)cs3)C3=C2CC(C)(C)CC3=O)cc1 (stereo not drawn) | 0 | 0 | 0 | 0 | 0 | 0
COC(=O)Cn1c(=O)c2c(nc3n2CCN3c2ccc(F)cc2)n(C)c1=O | 0 | - | - | - | 0 | -
COc1ccc(CC(=O)Nc2ccc(N3CCCC3)c(C)c2)cc1 | ? | 0 | 0 | 0 | ? | 0
CCC(C)NC(=O)Cn1cnc2sc(C)c(S(=O)(=O)N3CCCCC3)c2c1=O (stereo not drawn) | 0 | 0 | 0 | 0 | 0 | 0
CCn1cc(C(=O)NC(C)c2ccccc2)c(=O)c2cc(S(=O)(=O)N3CCc4ccccc4C3)ccc21 (stereo not drawn) | 16µM | - | - | - | ? | -
NC(=NCCc1c[nH]c2ccccc12)NC(=O)c1ccc(F)cc1 | ? | 0 | ? | 0 | 0 | -62.9
COc1ccccc1-c1cc(C(=O)Nc2c(C)nn(Cc3ccc(Cl)cc3)c2C)no1 | 21µM | - | - | - | 21µM | -
CN(C)CCCN1C(=O)c2oc3ccc(Cl)cc3c(=O)c2C1c1cccnc1 (stereo not drawn) | 0 | 0 | 0 | 0 | 0 | 0
CC(C)N(Cc1ccccc1)C(=O)C1CCCN(c2ncnc3c2nc2n3CCCCC2)C1 (stereo not drawn) | 18.4µM | 0 | 0 | 0 | ? | 0
SMILES | TDP1 cell noCPT | HT1080NT lethal | HT1080 IDH1KD tx | uPA surface inh | TDP1 cell CPT | IL1B secr inh
CCCc1c(C(=O)N/N=C(\CC)c2ccccc2)nnn1-c1nonc1N | 0 | 0 | 0 | - | 0 | 0
Cc1ccc(NC(=O)CC(C)S(=O)(=O)c2ccc3c(c2)NC(=O)CO3)cc1Cl (stereo not drawn) | 21µM | - | - | - | 0 | -
CC(=O)N1CCN(c2ccc(NCc3ccc4c(c3)OCO4)cc2)CC1 | 0 | 0 | 0 | 0 | 0 | 0
C/C=C(\C)C(=O)NCCN1C2=NC[C@@H](C)N2C[C@H]1Cc1ccc(O)cc1 | 0 | 0 | 0 | 0 | 0 | 0
CCOc1ccc(C(=O)Nc2cc(-c3ccccc3)no2)cc1 | 0 | - | - | - | 0 | -
Cc1nc([N+](=O)[O-])c(Sc2nc3ccccc3n2C)n1Cc1ccccc1 | 5.2µM | 0 | ? | 0 | ? | -105
O=C(O)CCN1CCc2ccccc2C1c1ccncc1 (stereo not drawn) | 0 | 0 | 0 | 0 | 0 | 0
O=C(c1ccccc1)N1CCN(C(=O)c2nn3c(C(F)(F)F)cc(-c4ccccc4)nc3c2Br)CC1 | 18µM | 0 | 0 | 0 | ? | 0
Cc1cc(C(C)(C)C)oc1C(=O)N(CC(=O)NC1CCCC1)Cc1ccc(F)cc1 | ? | 0 | 0 | 0 | 20.6µM | 0
CC(=O)Oc1ccc(-c2csc(Nc3cccc(C)n3)n2)cc1 | ? | ? | ? | 0 | ? | ?
O=C(NCc1cccc(C(F)(F)F)c1)C1C(=O)Nc2ccccc2C(=O)N1C1CCCC1 (stereo not drawn) | 0 | 0 | 0 | - | ? | 0
Cc1cccc(C)c1NC(=O)Cn1c(=O)cc(C)c2c(C)nn(-c3cccc(Cl)c3C)c21 | 0 | - | - | - | 0 | -
COc1ccc(-c2cc(C(=O)N3CCN(S(=O)(=O)c4ccc(C)cc4)CC3)[nH]n2)cc1 | ? | 0 | 0 | 0 | ? | 0
Cc1cc(C)c2nc(N3CCCN(C(=O)c4cnccn4)CC3)c(C#N)cc2c1 | 16.4µM | 0 | 0 | 0 | 23.1µM | 0
Cc1ccc(C)c(-n2c(-c3cccnc3)n[nH]c2=S)c1 | 0 | 0 | 0 | 0 | 0 | 0
CCOC(=O)c1c(C)[nH]c(C)c1S(=O)(=O)NCCCN1CCOCC1 | 0 | ? | 0 | 0 | 0 | 0
Cc1ccc(C(C)C)c(OCC(=O)c2c(O)c3ccccc3oc2=O)c1 | 23.1µM | 0 | 0 | 0 | ? | 0
Fc1ccc2c(c1)Sc1ccc(Cl)cc1CC2N1CCN(CCC2OCCO2)CC1 (stereo not drawn) | 18µM | ? | ? | 0 | ? | -75
CCCN1CNc2c(c(=O)[nH]c(=S)n2CCc2cccc(C)c2)C1 | ? | 0 | 0 | - | ? | -
COc1ccc(S(=O)(=O)N2CCCCC2)cc1NC(=O)C1CC1 | 0 | 0[9.24 µM] | 0 | 0 | 0 | 0
O=C(CC1N=C2c3ccccc3N=C(SCc3cccc(Cl)c3)N2C1=O)NC1CCCCC1 (stereo not drawn) | 18.4µM | - | - | - | 16.4µM | -
CC(C(=O)NCCc1ccc(Cl)cc1)n1c(=O)c2cccn2c2cccnc21 (stereo not drawn) | 18µM | 0 | 0 | 0 | ? | 0

Bioassay records deposited in PubChem BioAssay by National Center for Advancing Translational Sciences (NCATS).
